This is a sample that favours compounds with a hit; in the whole collection about 2.7% have one here.
Akt phos inh: inhibitors of Akt phosphorylation. Neuro2A IGF-stimulated pAkt S473 HTRF, 20 min; active compounds read low. activity change, % for hits at 50 µM. 360,000 tested, 0.32% active. AID 651550; in the data active = activity change below about -80%; inconclusive = mostly about -51% to -80%
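Single-point screen (50 µM final compound) in Neuro2A cells stimulated 20 min with 6 nM IGF at 37 deg C. After lysis, Ser473-phosphorylated Akt read by HTRF (ex 330 nm, em 615/665 nm) as the 665/615 ratio.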
gsp antag: antagonizes gsp, the McCune-Albright syndrome mutation. 340,000 tested, 0.4% active. gsp-mutant cells, cAMP HTRF, 30 min. Potency, µM (highest dose often 76.9 µM), most hits filed as inhibitors; calls by dose curve; cell line not stated here;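 also: intracellular cAMP measured with PDE inhibitor Ro 20-1724 present during compound exposure; nearly all actives have a fitted effect of over 65% in size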
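HTRF cAMP measurement after 30 min RT detection following 30 min, 37C compound treatment alongside […] (added as 300 uM solution) in G418-selected cells seeded at 2000/well and grown 16–24 h.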
RXFP1 ag: activates the human relaxin receptor RXFP1; HEK293T-RXFP1 cAMP TR-FRET, 30 min; response scale: percent of porcine relaxin response, buffer zero; 370,000 tested, 0.3% active; Q9HBX9; Potency, µM (top dose mostly 57.5 µM), usual class: activators; active = well fitted activation curve with a large enough effect; inconclusive = small, poorly fitted or top-dose-only effect; also: nearly all actives have a fitted effect of over 60% in size
Target sequence (Q9HBX9 whole entry, looked up): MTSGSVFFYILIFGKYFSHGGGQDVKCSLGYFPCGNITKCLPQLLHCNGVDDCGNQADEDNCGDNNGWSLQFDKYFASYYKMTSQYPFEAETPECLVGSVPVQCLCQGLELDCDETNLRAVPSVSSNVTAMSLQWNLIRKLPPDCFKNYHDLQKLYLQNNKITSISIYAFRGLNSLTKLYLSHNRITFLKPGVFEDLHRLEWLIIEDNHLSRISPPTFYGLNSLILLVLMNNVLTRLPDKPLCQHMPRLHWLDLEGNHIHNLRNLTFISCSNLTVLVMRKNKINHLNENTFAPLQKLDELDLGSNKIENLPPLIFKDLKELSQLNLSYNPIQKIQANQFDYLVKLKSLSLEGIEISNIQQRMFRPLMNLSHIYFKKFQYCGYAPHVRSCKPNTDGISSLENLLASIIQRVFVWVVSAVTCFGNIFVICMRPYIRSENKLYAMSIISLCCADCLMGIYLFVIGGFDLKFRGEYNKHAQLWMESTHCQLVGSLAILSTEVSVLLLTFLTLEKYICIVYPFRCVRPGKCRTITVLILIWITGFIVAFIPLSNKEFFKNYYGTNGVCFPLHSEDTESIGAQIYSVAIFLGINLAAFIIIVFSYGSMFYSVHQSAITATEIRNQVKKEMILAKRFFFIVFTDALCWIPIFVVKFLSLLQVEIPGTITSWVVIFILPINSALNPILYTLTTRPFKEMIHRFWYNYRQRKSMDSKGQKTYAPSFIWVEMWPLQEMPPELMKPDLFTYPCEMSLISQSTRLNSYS
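cAMP rise read by TR-FRET after 30 min, 37C compound exposure (up to 58 uM) in RXFP1-transfected HEK293 cells with Ro 20174 present. EC50 from Hill-equation fits, with 29 nM porcine relaxin as 100% and buffer as basal.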
gsp agonist: agonists of gsp mutant (McCune-Albright syndrome) | gsp mutant cells, cAMP HTRF, 30 min | Potency, µM (highest dose often 76.9 µM), actives largely listed as activators | 340,000 tested, 0.13% active; active = well fitted activation curve with a large enough effect; inconclusive = small, poorly fitted or top-dose-only effect, or another doubt; inactive = no such curve, though single readings can be large or run the other way; cell line not stated here;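 also: phosphodiesterase inhibitor Ro 20-1724 added with compounds to block cAMP breakdown; nearly all actives have a fitted effect of over 60% in size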
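Cells in DMEM/10% FBS with G418 were pretreated with compounds in DMSO plus […] (300 uM stock) for 30 min at 37C. cAMP was measured by HTRF (cAMP-d2 plus anti-cAMP antibody-K) after 30 min at room temperature.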
RXFP1 antag: blocks the human relaxin receptor RXFP1 | Q9HBX9 | HEK293-RXFP1, relaxin-stimulated cAMP HTRF, 30 min; active compounds read low | activity change, negative = inhibition, % at 57.5 µM | 350,000 tested, 0.59% active;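 active = activity change of -60% or lower, but not beyond a set lower limit; inconclusive = change between -60% and -40%, or beyond the set limit; inactive = change above -40%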
ClpP mod: qHTS Assay for Activators of ClpP. ATP-dependent Clp protease proteolytic subunit (Bacillus subtilis (strain 168)), P80244. purified B. subtilis ClpP, FRET peptide cleavage, 20 min. Potency, µM (doses to about 57.5 µM). 340,000 tested, 1.9% active. AID 651965, 2013; active = well fitted falling curve with a large enough effect; inconclusive = small, poorly fitted or top-dose-only effect; inactive = no such curve, though single readings can be large or run the other way; also: the source files actives as falling curves though it sought activators and does not explain the sign; nearly all actives have a fitted effect of over 65% in size
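FRET quenching reversal measured ClpP activation: 10 microg/mL B. subtilis ClpP at pH 8 with the FRET-FV decapeptide, read at 430 nm after 320 nm excitation. The 20-min minus 0-min signal was scaled between DMSO/no-enzyme wells and ADEP (5.8 microM final).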
Numbers stand for hits; i = inactive; ? = inconclusive; nt = no result given; [ ] = another dose, or the depositor's remark.

SMILES	Akt phos inh	gsp antag	RXFP1 ag	gsp agonist	RXFP1 antag	ClpP mod
CCOC(=O)N1CCC(NC(=O)CC2C(=O)NCCN2Cc2ccccc2)CC1 (stereo not given)	i	i	i	i	i	i
CCn1cnc2sc(C(=O)Nc3ccccc3OC)c(C)c2c1=O	i	i	?	i	i	i
Cc1ccc(Nc2c(-c3ccc(C)o3)nc3cccc(C)n23)cc1	nt	nt	i	nt	i	i
COc1ccccc1NS(=O)(=O)c1cccc(NC(=O)Nc2ccccc2)c1	i	?	i	i	nt	i
Cc1ccc(S(=O)(=O)N2CCCCC2)cc1C(=O)N1CCN(c2ccccn2)CC1	i	i	i	i[15.4 µM]	i	28µM
Cc1c(CC(=O)O)c(=O)oc2cc(OCc3nn[nH]n3)ccc12	-98%	i	i	i	i	i
COc1ccc(C(=O)Oc2ccc(C3NC(=O)c4c(sc5c4CCN(C)C5)N3)cc2OC)cc1 (stereo not given)	nt	nt	i	nt	i	17.8µM
C=C1C=C(C)n2ncc(C(=O)Nc3ccc(F)cc3F)c2N1	nt	nt	nt	nt	nt	i
CC(C)CCc1c(O)nc(SCC(C)C)[nH]c1=O	i	i	i	i[15.4 µM]	i	31.6µM
Cc1nc2c(=O)n(C)c(=O)[nH]c2n1Cc1ccccc1	i	i	i	i	i	28µM
CCOc1ccc(NC(=S)Nc2ccc(OCC)cc2)cc1	i	35µM	i	i[15.4 µM]	i	nt
Cc1ccc2c(c1C)-c1c(ccc(C)c1C)C(=O)C2=O	i	i	nt	i	-68.7	i
COc1ccc(NC(=O)C(C)N2C(=O)c3ccccc3S2(=O)=O)c(OC)c1 (stereo not given)	i	i	i	i	i	i
CC(C)(C)C(=O)n1nc(-c2ccccc2)oc1=O	i	i	i	i	i	31.6µM
COc1c(O)c(=O)n2c3ccccc3c3ccnc1c32	i	?	i	nt	nt	i
COC(=O)c1cc(NC(=O)CSC2=NCCS2)cc(C(=O)OC)c1	i	i	i	i[15.4 µM]	i	25µM
Cc1cc(C)nc(NS(=O)(=O)c2ccc(NC(=O)c3ccccc3O)cc2)n1	nt	nt	i	nt	nt	i
CCc1cc(=O)oc2cc(OCC(N)=O)c(Cl)cc12	i	i	i	i	i	32µM
O=C(Nc1cccc(Br)c1)c1ccc(Cl)c(S(=O)(=O)N2CCOCC2)c1	i	40µM	i	i	i	i
COc1ccccc1OCC(=O)NNC(=O)C1CCN(c2ncnc3sc(C)c(C)c23)CC1	i	i	i	i	i	i
COc1ccc(CNC[C@H]2O[C@@H](n3ccc(=O)[nH]c3=O)[C@H](O)[C@@H]2O)cc1OC	i	i	nt	nt	nt	i
COc1cc2c(-c3ccc(O)cc3)nc3c(c(C)nn3-c3ccccc3)c2cc1OC	i	i	i	i	nt	8.9µM
O=C(CCn1c(=O)c2ccccc2n(CC(=O)Nc2cccc(F)c2)c1=O)NCCc1ccccc1	nt	nt	i	nt	nt	i
CN(C)c1ccc(/C=C/c2ccnc3c(Cl)cccc23)cc1	nt	nt	nt	nt	nt	i
O=C(Nc1ccc(F)cc1F)Nc1ccc(F)cc1F	i	i	i	i[15.4 µM]	i	nt
SMILES	Akt phos inh	gsp antag	RXFP1 ag	gsp agonist	RXFP1 antag	ClpP mod
O=C(Nc1cccc(S(=O)(=O)N2CCOCC2)c1)c1ccco1	i	i	i	i	i	i
CC1(C)C(=O)OC(C(=O)c2ccc(C(C)(C)C)cc2)C(C)(C)C1=O (stereo not given)	i	i	i	i	i	32µM
c1ccc2nc3[nH]cnc3nc2c1	i	i	i	?	i	22µM
Oc1ccc(C=NNC(=S)Nc2ccc(F)cc2)c(O)c1	i	i	nt	?	-64	nt
Cc1ccccc1CNC(=O)c1csc([C@@H]2C[C@H](O)[C@@H](CO)O2)n1	i	nt	nt	nt	nt	i
Cc1ccc(C2NC(=O)c3ccccc3N2)c(C)c1 (stereo not given)	i	i	nt	i	i	28µM
O=C1Nc2ccc(Br)cc2/C1=C/C(=O)c1ccc2c(c1)OCO2	i	i	i	i	-84	i
O=C(CSc1oc(-c2ccco2)nc1S(=O)(=O)c1ccccc1)NCC1CCCO1 (stereo not given)	-101%	i	i	i	i	i
CC(NC(=O)c1cc(COc2ccc3ncccc3c2)on1)c1ccc(F)cc1 (stereo not given)	i	28µM	i	i	i	i
O=C1NC(c2ccc(Cl)cc2)Nc2ccccc21 (stereo not given)	i	nt	i	i[15.4 µM]	i	nt
Cc1cc(C)nc(N2CCCC(C(=O)NCCc3ccc(F)cc3)C2)n1 (stereo not given)	i	i	i	i	i	11µM
O=C(NC1CCC1)C1CCC(=O)N(Cc2ccccc2F)C1 (stereo not given)	nt	i	i	i	i	i
Cn1c(C(=O)NCCCN2CCN(c3ccccc3F)CC2)cc2c(=O)[nH]c3ccccc3c21	i	i	i	i	i	31.6µM
COc1ccc2c(CC(=O)NCCN3C(=O)S/C(=C\c4cccnc4)C3=O)coc2c1	i	i	i	i[15.4 µM]	i	13µM
Cn1c(=O)c2c(ncn2CC(=O)N2CCOCC2)n(C)c1=O	i	i	i	i	i	32µM
CCOC(=O)Cc1cc(=O)n2[nH]c(C)c(-c3ccccc3)c2n1	i	i	i	i	i	?
COCCNC(=O)CSc1nc(-c2ccc(C)cc2)[nH]c1-c1ccc(OC)cc1	nt	nt	i	nt	i	?
c1ccc(-n2nnnc2SCc2cn3cccnc3n2)cc1	i	i	i	i	i	25µM
O=C(Cn1c2[n+](c3ccccc31)CC(O)CS2)c1ccccc1 (stereo not given)	i	i	i	i[15.4 µM]	i	3.2µM
CCOC(=O)C1=CN(Cc2cccc(Br)c2)S(=O)(=O)N(CC)C1C (stereo not given)	i	i	nt	nt	nt	i
Nc1c(C(=O)NCC2CCCO2)c2nc3ccccc3nc2n1-c1ccccc1 (stereo not given)	i	i	i	i	i	15.8µM
COc1cc2c(C#N)c(N3CCN(c4ccccc4OC)CC3)nc(N)c2c(N)n1	?	i	i	i	i	32µM
CC(=O)c1cccc(Nc2nc(=O)c3cccnc3s2)c1	i	i	i	?	i	i
COc1ccc(S(=O)(=O)Nc2cccc(C)c2C)c2cccnc12	i	i	i	i	i	nt
CCCN(CCC)C(=O)Cn1c(=O)n(-c2ccc(CC)cc2)c(=O)c2ccc(C(=O)NCCc3ccccc3)cc21	nt	nt	25µM	nt	nt	i
COc1cccc(-c2nc(SCC(=O)Nc3ccc4c(c3)OCCO4)c(-c3ccc(C)cc3)[nH]2)c1	nt	nt	i	nt	i	28.2µM
COCCNC(=O)c1c[nH]c2ccc(S(=O)(=O)N3CCC4(CC3)OCCO4)cc2c1=O	i	i	i	?	nt	20µM
Cc1cccc(NC(=O)CCC(=O)N2CCOCC2)n1	i	i	i	i	i	i

Screens (PubChem)
